# Measured values reported in the supplement of paper PMC6555819.
# Columns and labels:
# Assay in all cases: PBM binding z-score (relative to random genomic background probes); higher = stronger binding; sequences stand for … in GC…GCGATTGACAGCGTAGAATGAAGG
# [1] = system: RARb homodimer (NR concentration 270 nM)
# Method in brief: (§1)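 Custom Agilent 4×180K protein-binding microarrays carried double-stranded probes, each with a 34-nt variable region. These regions held direct-repeat seeds, single-nucleotide variants, half-site ablations and random human genomic background sequences. Ligand-free nuclear receptor dimers were incubated on the arrays for 1 h, antibodies against each partner (one per run) detected binding, and scanned fluorescence was regression-normalized. Binding z-scores take the random background probes as reference.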
# [2] = system: RARg:RXRa (NR concentration 270 nM, RXRa partner concentration 90 nM)
# Method in brief: as §1
# [3] = system: RARg homodimer (NR concentration 270 nM)
# Method in brief: as §1
# [4] = system: RXRa DBDmut IVT, anti-RXR (DBD mutation: RXRa K156A/R161A, NR concentration 90 nM)
# Method in brief: as §1
# [5] = system: RXRa homodimer (NR concentration 180 nM)
# Method in brief: as §1
# [6] = system: THRa:RXRa (NR concentration 90 nM, RXRa partner concentration 90 nM)
# Method in brief: as §1
# [7] = system: THRa homodimer (NR concentration 90 nM)
# Method in brief: as §1
# [8] = system: VDR homodimer (NR concentration 270 nM)
# Method in brief: as §1
sequence,measurement,setting,value
CAAACTAGGTCACGAAAGGTTAAAGTCGAATGAC,PBM binding z-score,[1],4.85
same,PBM binding z-score,[2],6.19
same,PBM binding z-score,[3],6.18
same,PBM binding z-score,[4],1.95
same,PBM binding z-score,[5],5.5
same,PBM binding z-score,[6],4.67
same,PBM binding z-score,[7],1.78
same,PBM binding z-score,[8],1.8
CGTCCAAGGTCAGAGGTCAGTGAAGAGATGACGG,PBM binding z-score,[1],5.38
same,PBM binding z-score,[2],7.02
same,PBM binding z-score,[3],7.05
same,PBM binding z-score,[4],2.66
same,PBM binding z-score,[5],7.78
same,PBM binding z-score,[6],4.58
same,PBM binding z-score,[7],2.42
same,PBM binding z-score,[8],2.61
GGAACGAGGGCATTCGAGTGGATAGCATGGCGAT,PBM binding z-score,[1],0.402
same,PBM binding z-score,[2],0.904
same,PBM binding z-score,[3],1.23
same,PBM binding z-score,[4],2.83
same,PBM binding z-score,[5],0.651
same,PBM binding z-score,[6],1.69
same,PBM binding z-score,[7],-0.704
same,PBM binding z-score,[8],1.87
GGAACGCGGGCAAAGTTGATAGCATCTGTCGACG,PBM binding z-score,[1],-0.251
same,PBM binding z-score,[2],0.143
same,PBM binding z-score,[3],0.259
same,PBM binding z-score,[4],0.0126
same,PBM binding z-score,[5],0.126
same,PBM binding z-score,[6],-0.6
same,PBM binding z-score,[7],-1.04
same,PBM binding z-score,[8],-0.471
TCTCGGAGGACCCGAAAGGTCAGAGCTCGACATC,PBM binding z-score,[1],4.21
same,PBM binding z-score,[2],3.92
same,PBM binding z-score,[3],4.15
same,PBM binding z-score,[4],0.325
same,PBM binding z-score,[5],4.04
same,PBM binding z-score,[6],2.75
same,PBM binding z-score,[7],0.369
same,PBM binding z-score,[8],0.435
CCTACTGGGCCAACGTCATTGATCAGTCAAAGCA,PBM binding z-score,[1],0.446
same,PBM binding z-score,[2],-0.195
same,PBM binding z-score,[3],-0.0642
same,PBM binding z-score,[4],-0.651
same,PBM binding z-score,[5],-0.328
same,PBM binding z-score,[6],-0.204
same,PBM binding z-score,[7],-0.526
same,PBM binding z-score,[8],-0.545
AGAATGAGGTTATTAAGATCAGGAAATTGCGGTC,PBM binding z-score,[1],0.491
same,PBM binding z-score,[2],1.3
same,PBM binding z-score,[3],0.9
same,PBM binding z-score,[4],1.99
same,PBM binding z-score,[5],1.75
same,PBM binding z-score,[6],2.06
same,PBM binding z-score,[7],0.497
same,PBM binding z-score,[8],1.18
ATATGTAGGTTACATCCGGGTCAGTCAGGCTATG,PBM binding z-score,[1],2.61
same,PBM binding z-score,[2],3.29
same,PBM binding z-score,[3],1.88
same,PBM binding z-score,[4],0.541
same,PBM binding z-score,[5],2.01
same,PBM binding z-score,[6],3.19
same,PBM binding z-score,[7],1.66
same,PBM binding z-score,[8],1.45
GTAGCAAGGTGAATAGGTCGTTGATGAGTAGGCG,PBM binding z-score,[1],1.48
same,PBM binding z-score,[2],2.35
same,PBM binding z-score,[3],1.1
same,PBM binding z-score,[4],-0.689
same,PBM binding z-score,[5],1.56
same,PBM binding z-score,[6],1.36
same,PBM binding z-score,[7],-0.149
same,PBM binding z-score,[8],-0.287
TTACCCAGGTGAAAGGTCGTTGATGCACGCCTTG,PBM binding z-score,[1],2.56
same,PBM binding z-score,[2],3.48
same,PBM binding z-score,[3],1.53
same,PBM binding z-score,[4],0.677
same,PBM binding z-score,[5],4.51
same,PBM binding z-score,[6],3.2
same,PBM binding z-score,[7],1.26
same,PBM binding z-score,[8],1.66
TCTAGCAGACCAGAGGGTCACTCAAGAGGTACGG,PBM binding z-score,[1],2.18
same,PBM binding z-score,[2],1.95
same,PBM binding z-score,[3],1.42
same,PBM binding z-score,[4],-0.0475
same,PBM binding z-score,[5],2.19
same,PBM binding z-score,[6],1.43
same,PBM binding z-score,[7],-0.387
same,PBM binding z-score,[8],0.415
ACTAGTTGGTCAGCTGAAGTCACACACAATTCGG,PBM binding z-score,[1],0.741
same,PBM binding z-score,[2],0.686
same,PBM binding z-score,[3],0.796
same,PBM binding z-score,[4],0.337
same,PBM binding z-score,[5],0.297
same,PBM binding z-score,[6],0.346
same,PBM binding z-score,[7],-0.0517
same,PBM binding z-score,[8],0.0981
CGAACGAGGGCATGAATTGATAGCAAATGCCGAT,PBM binding z-score,[1],0.244
same,PBM binding z-score,[2],0.899
same,PBM binding z-score,[3],1.3
same,PBM binding z-score,[4],2.24
same,PBM binding z-score,[5],0.708
same,PBM binding z-score,[6],0.857
same,PBM binding z-score,[7],-0.496
same,PBM binding z-score,[8],0.297
TCTTGTAGATCAGGCAGGTTAAGAAAGCCTGAGT,PBM binding z-score,[1],-0.0605
same,PBM binding z-score,[2],-0.161
same,PBM binding z-score,[3],-0.489
same,PBM binding z-score,[4],0.355
same,PBM binding z-score,[5],0.102
same,PBM binding z-score,[6],0.149
same,PBM binding z-score,[7],-0.429
same,PBM binding z-score,[8],0.00584
CGAGCTAGGTCATTGACAGGACAGTGAATAGTAA,PBM binding z-score,[1],2.77
same,PBM binding z-score,[2],4.67
same,PBM binding z-score,[3],4.49
same,PBM binding z-score,[4],2.43
same,PBM binding z-score,[5],2.37
same,PBM binding z-score,[6],2.7
same,PBM binding z-score,[7],0.527
same,PBM binding z-score,[8],1.23
TAGCCTAGCTCATTGGGCCAGTATAGTACGCATC,PBM binding z-score,[1],-0.698
same,PBM binding z-score,[2],-0.5
same,PBM binding z-score,[3],-0.328
same,PBM binding z-score,[4],-0.683
same,PBM binding z-score,[5],-0.449
same,PBM binding z-score,[6],-0.611
same,PBM binding z-score,[7],-0.587
same,PBM binding z-score,[8],-0.87
CAAACTAGGTCAAGCGGTCAAAGTCCGCTTCCCG,PBM binding z-score,[1],4.55
same,PBM binding z-score,[2],5.64
same,PBM binding z-score,[3],6.19
same,PBM binding z-score,[4],1.57
same,PBM binding z-score,[5],4.04
same,PBM binding z-score,[6],3.23
same,PBM binding z-score,[7],0.992
same,PBM binding z-score,[8],1.5
TCTAGTTGGTCAAAGGTCAGACACTCGAAATGCG,PBM binding z-score,[1],4.51
same,PBM binding z-score,[2],6.12
same,PBM binding z-score,[3],5.15
same,PBM binding z-score,[4],1.57
same,PBM binding z-score,[5],6.68
same,PBM binding z-score,[6],3.09
same,PBM binding z-score,[7],1.49
same,PBM binding z-score,[8],1.89
ATAATGAGGTTAAGATCAGGGAAACAGAATACAT,PBM binding z-score,[1],0.864
same,PBM binding z-score,[2],2.47
same,PBM binding z-score,[3],1.96
same,PBM binding z-score,[4],1.16
same,PBM binding z-score,[5],2.68
same,PBM binding z-score,[6],2.74
same,PBM binding z-score,[7],1.02
same,PBM binding z-score,[8],0.406
CCAGACAGGTTAGAAGGTAACTCAGCCTCGATTA,PBM binding z-score,[1],0.786
same,PBM binding z-score,[2],0.637
same,PBM binding z-score,[3],0.641
same,PBM binding z-score,[4],0.0628
same,PBM binding z-score,[5],0.699
same,PBM binding z-score,[6],0.493
same,PBM binding z-score,[7],0.212
same,PBM binding z-score,[8],0.658
CGAACGAGGGCGTGAGTTGATAGCAAATGCCGAT,PBM binding z-score,[1],-0.277
same,PBM binding z-score,[2],0.0501
same,PBM binding z-score,[3],-0.0612
same,PBM binding z-score,[4],1.36
same,PBM binding z-score,[5],0.221
same,PBM binding z-score,[6],0.142
same,PBM binding z-score,[7],-0.691
same,PBM binding z-score,[8],0.785
TAGCCTAGGTCAGATCGGGCCTGTATACGCTATA,PBM binding z-score,[1],1.97
same,PBM binding z-score,[2],2.53
same,PBM binding z-score,[3],3.21
same,PBM binding z-score,[4],-0.396
same,PBM binding z-score,[5],1.29
same,PBM binding z-score,[6],2.64
same,PBM binding z-score,[7],-0.216
same,PBM binding z-score,[8],-0.157
AGAACGAGGGCAAAGAGTTGATAGCACGGGTGGC,PBM binding z-score,[1],1.12
same,PBM binding z-score,[2],1.3
same,PBM binding z-score,[3],1.69
same,PBM binding z-score,[4],2.57
same,PBM binding z-score,[5],1.14
same,PBM binding z-score,[6],0.917
same,PBM binding z-score,[7],-0.224
same,PBM binding z-score,[8],3.05
ATATGTAGGTTGAGGGTCATTCAGGTTGGTTCGC,PBM binding z-score,[1],3.23
same,PBM binding z-score,[2],2.89
same,PBM binding z-score,[3],2.15
same,PBM binding z-score,[4],1.95
same,PBM binding z-score,[5],3.62
same,PBM binding z-score,[6],2.92
same,PBM binding z-score,[7],1.68
same,PBM binding z-score,[8],3.74
ATCGAAAAGTCGACGAGGTGAGTATACACCGTTT,PBM binding z-score,[1],0.0886
same,PBM binding z-score,[2],0.532
same,PBM binding z-score,[3],0.571
same,PBM binding z-score,[4],-0.248
same,PBM binding z-score,[5],0.751
same,PBM binding z-score,[6],1.74
same,PBM binding z-score,[7],0.716
same,PBM binding z-score,[8],-0.201
CGAACGAGGGCCTGAGTTGATAGCAAATGCCGAT,PBM binding z-score,[1],-0.782
same,PBM binding z-score,[2],-0.386
same,PBM binding z-score,[3],-0.326
same,PBM binding z-score,[4],0.337
same,PBM binding z-score,[5],-0.236
same,PBM binding z-score,[6],-0.563
same,PBM binding z-score,[7],-0.666
same,PBM binding z-score,[8],-0.394
CTCGAAAGGACGGTTGAGGTGAGTATACGGATAA,PBM binding z-score,[1],0.363
same,PBM binding z-score,[2],0.406
same,PBM binding z-score,[3],0.541
same,PBM binding z-score,[4],-0.024
same,PBM binding z-score,[5],0.139
same,PBM binding z-score,[6],2.93
same,PBM binding z-score,[7],0.887
same,PBM binding z-score,[8],0.0364
ACGAGTTGGTCAGCTGAGGTCACACACAATTCGG,PBM binding z-score,[1],4.17
same,PBM binding z-score,[2],4.17
same,PBM binding z-score,[3],4.27
same,PBM binding z-score,[4],1.82
same,PBM binding z-score,[5],4
same,PBM binding z-score,[6],4.77
same,PBM binding z-score,[7],4.97
same,PBM binding z-score,[8],4.4
